In PubChem BioAssay (EPA / NIEHS):
Results filed as inconclusive are left out. Active and inactive are the calls of the source. Rule for the calls, unless noted: active = hit-call score of the fitted dose curve at least 0.9, where 1 is the maximum; inactive = score below 0.9.

What was measured:
[1] = biological target: human Matrix Metalloproteinase-9 (MMP9), MMP9 (gene 4318) (UniProt P14780); assay: NVS_ENZ_hMMP9: NovaScreen (NVS) Enzymatic Assay for human Matrix Metalloproteinase-9 (MMP9) (AID 2283190; active = hit-call score of the fitted dose curve at least 0.9, where 1 is the maximum;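 note: cell-free recombinant MMP9 protease activity read by fluorescent substrate signal; active means inhibition seen as loss of fluorescence signal versus DMSO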)
Sequence of human Matrix Metalloproteinase-9 (MMP9), MMP9 (gene 4318) (P14780 whole entry, looked up): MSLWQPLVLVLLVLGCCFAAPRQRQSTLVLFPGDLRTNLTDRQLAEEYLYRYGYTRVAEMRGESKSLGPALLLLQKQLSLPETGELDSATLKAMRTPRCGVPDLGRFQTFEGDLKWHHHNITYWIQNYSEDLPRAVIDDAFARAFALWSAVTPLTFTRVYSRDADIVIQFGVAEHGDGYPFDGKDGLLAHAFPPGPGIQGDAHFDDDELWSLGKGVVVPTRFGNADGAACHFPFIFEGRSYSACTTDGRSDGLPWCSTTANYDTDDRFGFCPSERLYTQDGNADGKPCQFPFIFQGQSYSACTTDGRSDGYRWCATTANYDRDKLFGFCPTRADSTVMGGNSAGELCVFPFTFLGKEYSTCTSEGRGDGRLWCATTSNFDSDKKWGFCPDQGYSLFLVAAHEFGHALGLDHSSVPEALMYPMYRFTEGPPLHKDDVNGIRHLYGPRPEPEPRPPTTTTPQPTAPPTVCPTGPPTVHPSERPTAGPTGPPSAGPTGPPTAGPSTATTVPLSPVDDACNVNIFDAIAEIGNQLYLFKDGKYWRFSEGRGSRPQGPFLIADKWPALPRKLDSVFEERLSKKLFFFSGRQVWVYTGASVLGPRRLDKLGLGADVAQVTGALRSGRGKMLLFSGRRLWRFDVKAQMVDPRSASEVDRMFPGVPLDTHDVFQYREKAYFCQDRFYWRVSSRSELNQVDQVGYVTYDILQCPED
Procedure, shortened: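 Inhibition was scored as loss of fluorescence signal against DMSO controls. The recombinant protease was exposed to chemicals for 1 hour before reading; initial testing used 25 uM in duplicate.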

[2] = biological target: human Thyroid Receptor Alpha (TRa), THRA (gene 7067) (UniProt P10827); assay: NVS_NR_hTRa_Antagonist: NovaScreen (NVS) Nuclear Receptor Binding Assay for human Thyroid Receptor Alpha Antagonism (TRa) (AID 2283362; active = hit-call score of the fitted dose curve at least 0.9, where 1 is the maximum;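 note: activity is loss of signal relative to DMSO baseline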)
Sequence of human Thyroid Receptor Alpha (TRa), THRA (gene 7067) (P10827 whole entry, looked up): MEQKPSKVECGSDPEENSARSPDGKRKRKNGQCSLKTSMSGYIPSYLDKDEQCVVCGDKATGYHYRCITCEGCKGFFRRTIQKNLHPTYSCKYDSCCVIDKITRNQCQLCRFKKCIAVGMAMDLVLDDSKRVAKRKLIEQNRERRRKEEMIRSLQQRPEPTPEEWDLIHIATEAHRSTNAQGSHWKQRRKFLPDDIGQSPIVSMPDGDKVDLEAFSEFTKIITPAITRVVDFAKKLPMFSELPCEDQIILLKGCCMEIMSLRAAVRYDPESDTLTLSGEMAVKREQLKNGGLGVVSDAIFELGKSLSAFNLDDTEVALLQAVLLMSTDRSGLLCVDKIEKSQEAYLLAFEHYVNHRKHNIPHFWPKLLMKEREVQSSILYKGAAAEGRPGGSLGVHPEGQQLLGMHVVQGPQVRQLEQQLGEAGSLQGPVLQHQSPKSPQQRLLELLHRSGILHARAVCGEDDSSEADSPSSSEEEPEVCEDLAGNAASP
Procedure, shortened: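 Cell-free binding assay on extracted receptor protein, read 1 h after chemical dosing by AlphaLISA chemiluminescence; loss of signal relative to DMSO baseline marks antagonism. Primary screen ran in duplicate at 25 uM, with concentration series for actives.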

[3] = CCTE_Deisenroth_5AR_NBTE_donor: CCTE's 5alpha-reductase NanoBRET Target Engagement Assay […], Deisenroth Lab (AID 2284319); conditions: actives raise or lower the signal
Procedure, shortened: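 SRD5A2-NanoLuc, HEK293T, 20 h expression. Chemical 10 nM - 29.9 uM, 8 conc, duplicate; 3 h preincubation + 2 h testosterone tracer. Nano-Glo substrate plus extracellular NanoLuc inhibitor; donor lum 460 nm. DMSO baseline, bidirectional fit.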

[4] = CCTE_Deisenroth_5AR_NBTE_acceptor: CCTE's 5alpha-reductase NanoBRET Target Engagement Assay - Autofluorescence Screen, Deisenroth Lab (AID 2284321); conditions: actives raise or lower the signal;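 note: compound fluorescence in the acceptor channel under 460 nm excitation flags autofluorescence artifacts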
Procedure, shortened: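 HEK293T cell-based NanoBRET assay read 5 h after dosing; this acceptor channel serves as an autofluorescence artifact screen. Chemicals at nominal 100 uM were scanned in three independent runs (n=3), excitation 460 nm. Fitting was bidirectional versus DMSO baseline.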

SRD5A2 (gene 6716) = assay: CCTE_Deisenroth_5AR_NBTE_ratio: CCTE's 5alpha-reductase NanoBRET Target Engagement Assay - Ratio, Deisenroth Lab (AID 2284322); conditions: actives raise or lower the signal
Procedure, shortened: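 HEK293T cells transiently expressing an SRD5A2-NanoLuc fusion (20 h post-transfection) were exposed to test chemical (10 nM - 29.9 uM, 8 points) for 3 h, then testosterone tracer for a further 2 h. Acceptor/donor BRET ratio was fitted bidirectionally against DMSO baseline.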

[5] = biological target: D(1A) dopamine receptor (Homo sapiens) (UniProt P21728); assay: NVS_GPCR_hDRD1: NovaScreen (NVS) G Protein-Coupled Receptor Assay for human Dopamine Receptor D1 (DRD1) (AID 2283269; active = hit-call score of the fitted dose curve at least 0.9, where 1 is the maximum)
Sequence of D(1A) dopamine receptor (Homo sapiens) (P21728 whole entry, looked up): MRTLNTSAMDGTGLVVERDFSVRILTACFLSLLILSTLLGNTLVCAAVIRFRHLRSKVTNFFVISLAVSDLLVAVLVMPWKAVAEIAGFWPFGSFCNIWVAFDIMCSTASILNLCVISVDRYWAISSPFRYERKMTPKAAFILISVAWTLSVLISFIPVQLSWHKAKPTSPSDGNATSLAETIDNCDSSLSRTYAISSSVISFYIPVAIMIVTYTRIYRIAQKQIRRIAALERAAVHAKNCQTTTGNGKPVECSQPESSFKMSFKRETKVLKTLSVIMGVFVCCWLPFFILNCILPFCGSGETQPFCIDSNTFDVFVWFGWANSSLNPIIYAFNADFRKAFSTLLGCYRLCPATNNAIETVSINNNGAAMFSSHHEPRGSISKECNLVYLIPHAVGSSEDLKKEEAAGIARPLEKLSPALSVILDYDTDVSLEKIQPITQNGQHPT
Procedure, shortened: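 HEK293-derived receptor preparation; radioligand competitive displacement; 1 h; filtration + scintillation counting. DMSO = negative control/baseline. Primary: 25 uM, duplicate; secondary: concentration–response for actives.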

[6] = biological target: Muscarinic acetylcholine receptor M2 (Homo sapiens) (UniProt P08172); assay: NVS_GPCR_hM2: NovaScreen (NVS) G Protein-Coupled Receptor Assay for human Muscarinic, M2 Receptor (AID 2283273; active = hit-call score of the fitted dose curve at least 0.9, where 1 is the maximum)
Sequence of Muscarinic acetylcholine receptor M2 (Homo sapiens) (P08172 whole entry, looked up): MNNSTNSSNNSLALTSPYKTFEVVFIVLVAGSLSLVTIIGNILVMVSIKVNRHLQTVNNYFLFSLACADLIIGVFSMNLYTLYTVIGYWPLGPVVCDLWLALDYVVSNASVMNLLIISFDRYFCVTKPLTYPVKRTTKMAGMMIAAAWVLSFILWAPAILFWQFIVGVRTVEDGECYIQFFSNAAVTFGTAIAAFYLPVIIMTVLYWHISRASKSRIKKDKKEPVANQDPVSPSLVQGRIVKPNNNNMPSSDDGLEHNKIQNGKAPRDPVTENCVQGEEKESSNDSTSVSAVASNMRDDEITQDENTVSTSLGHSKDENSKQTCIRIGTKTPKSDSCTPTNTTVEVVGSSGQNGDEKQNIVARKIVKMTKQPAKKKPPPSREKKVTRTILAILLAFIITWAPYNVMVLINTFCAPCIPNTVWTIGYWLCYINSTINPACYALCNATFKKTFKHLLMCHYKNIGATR
Procedure, shortened: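 Filter-based radiodetection read bound radioligand 1 h after dosing CHO-derived membrane protein. Single-concentration duplicates (25 uM) first, then concentration-response for actives; signal loss versus DMSO scored.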

[7] = biological target: Sodium channel protein type 1 subunit alpha (Rattus norvegicus) (UniProt P04774); assay: NVS_IC_rNaCh_site2: NovaScreen (NVS) Ion Channel Assay for rat Sodium Channel, Site 2 (NaCh) (AID 2283322; active = hit-call score of the fitted dose curve at least 0.9, where 1 is the maximum;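 note: hit means loss of radioligand binding signal relative to DMSO so AC50 marks displacement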)
Procedure, shortened: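 Initial duplicate single-point testing at 25 uM, followed by concentration-response runs for actives. Binding of radioligand to rat forebrain membranes quantified after 1 h via filter-based radiodetection.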

[8] = biological target: guinea pig Sigma Receptor, Non-selective Binding, SIGMAR1 (gene 100135589) (UniProt Q60492); assay: NVS_OR_gSIGMA_NonSelective: NovaScreen (NVS) Nuclear Receptor Binding Assay for guinea pig Sigma Receptor, Non-selective Binding (AID 2283367; active = hit-call score of the fitted dose curve at least 0.9, where 1 is the maximum)
Sequence of guinea pig Sigma Receptor, Non-selective Binding, SIGMAR1 (gene 100135589) (Q60492 whole entry, looked up): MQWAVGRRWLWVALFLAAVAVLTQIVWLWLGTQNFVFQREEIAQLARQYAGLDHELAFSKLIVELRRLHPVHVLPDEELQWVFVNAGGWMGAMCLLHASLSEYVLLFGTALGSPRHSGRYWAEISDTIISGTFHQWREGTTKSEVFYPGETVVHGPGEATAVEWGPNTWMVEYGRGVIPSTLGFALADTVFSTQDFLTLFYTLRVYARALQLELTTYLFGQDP
Procedure, shortened: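 Membranes from guinea pig brain incubated with radioligand and test chemical for 1 h, then filtered and scintillation-counted. Duplicate primary testing at 25 uM, with concentration-series follow-up for actives.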

[9] = biological target: human Dopamine Transporter (DAT), SLC6A3 (gene 6531) (UniProt Q01959); assay: NVS_TR_hDAT: NovaScreen (NVS) Transporter Assay for human Dopamine Transporter (DAT) (AID 2283374; active = hit-call score of the fitted dose curve at least 0.9, where 1 is the maximum;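 note: activity means loss of bound radioligand signal relative to DMSO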)
Sequence of human Dopamine Transporter (DAT), SLC6A3 (gene 6531) (Q01959 whole entry, looked up): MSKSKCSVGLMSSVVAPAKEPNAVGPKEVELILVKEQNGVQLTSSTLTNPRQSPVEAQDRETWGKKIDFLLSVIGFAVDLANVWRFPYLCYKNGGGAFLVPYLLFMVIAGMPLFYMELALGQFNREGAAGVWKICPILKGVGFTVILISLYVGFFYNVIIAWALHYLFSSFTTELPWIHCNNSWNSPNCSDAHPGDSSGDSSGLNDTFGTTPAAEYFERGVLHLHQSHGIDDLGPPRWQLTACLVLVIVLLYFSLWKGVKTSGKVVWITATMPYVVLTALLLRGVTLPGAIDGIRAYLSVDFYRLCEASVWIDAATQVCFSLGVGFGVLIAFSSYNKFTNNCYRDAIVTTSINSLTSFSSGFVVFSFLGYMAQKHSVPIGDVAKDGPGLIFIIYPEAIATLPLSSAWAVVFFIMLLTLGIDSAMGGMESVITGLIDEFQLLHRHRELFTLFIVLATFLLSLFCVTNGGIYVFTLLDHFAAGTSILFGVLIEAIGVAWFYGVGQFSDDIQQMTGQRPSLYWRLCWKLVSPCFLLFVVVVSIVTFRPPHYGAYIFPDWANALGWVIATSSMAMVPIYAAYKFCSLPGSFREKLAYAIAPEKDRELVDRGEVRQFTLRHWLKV
Procedure, shortened: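 hDAT membranes + tritiated/iodinated radioligand, competitive displacement; 1 h; filter scintillation readout. Single conc 25 uM (duplicate), then conc-response for actives. DMSO = negative control.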

[10] = biological target: human Norepinephrine Transporter (NET), SLC6A2 (gene 6530) (UniProt P23975); assay: NVS_TR_hNET: NovaScreen (NVS) Transporter Assay for human Norepinephrine Transporter (NET) (AID 2283377; active = hit-call score of the fitted dose curve at least 0.9, where 1 is the maximum;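 note: cell-free membrane protein extracted from CHO cells expressing human NET; displacement of radioligand from human NET seen as loss of scintillation signal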)
Procedure, shortened: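 CHO cell extracts expressing the transporter; tritiated or iodinated tracer displaced competitively; filtration plus scintillation readout at 1 h. Single-point duplicates at 25 uM, concentration series for follow-up; activity = signal drop relative to DMSO.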

[11] = CEETOX_H295R_OHPREG: CeeTox H295R High-throughput Steroidogenesis Assay for OH-Pregnenolone (OHPREG) (AID 2283434); conditions: actives raise or lower the signal
Procedure, shortened: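 H295R, 10 uM forskolin pre-stim 48 h; test chemical 48 h, 0.1% DMSO final. MTBE extraction, reverse-phase C18 HPLC-ESI+ MS/MS of medium. Gain/loss vs DMSO; viability by MTT in same wells.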

[12] = CEETOX_H295R_OHPROG: CeeTox H295R High-throughput Steroidogenesis Assay for OH-Progesterone (OHPROG) (AID 2283435); conditions: actives raise or lower the signal;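 for AC50: 17alpha-hydroxyprogesterone secreted into medium measured by HPLC-MS/MS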
Procedure, shortened: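 Medium steroid levels read by LC-MS/MS after 48 h chemical treatment (0.1% DMSO) of human adrenal H295R cells that had been forskolin-primed (10 uM, 48 h). Gain or loss fitted against DMSO; MTT cytotoxicity checked per well.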

[13] = CEETOX_H295R_PROG: CeeTox H295R High-throughput Steroidogenesis Assay for Progesterone (PROG) (AID 2283442); conditions: actives raise or lower the signal;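 for AC50: human H295R adrenal cells primed with 10 µM forskolin before dosing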
Procedure, shortened: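 H295R human adrenal cells were prestimulated with 10 uM forskolin for 48 h, then exposed to test chemical (0.1% DMSO final) for 48 h. Medium progesterone was MTBE-extracted and quantified by HPLC-MS/MS, with bidirectional fitting against DMSO.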

[14] = biological target: sheep Cyclooxygenase-1 (Cox1), PTGS1 (gene 443551) (UniProt P05979); assay: NVS_ENZ_oCOX1: NovaScreen (NVS) Enzymatic Assay for sheep Cyclooxygenase-1 (Cox1) (AID 2283239; active = hit-call score of the fitted dose curve at least 0.9, where 1 is the maximum;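 note: actives reduce cyclooxygenase activity so potencies are for inhibitors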)
Sequence of sheep Cyclooxygenase-1 (Cox1), PTGS1 (gene 443551) (P05979 whole entry, looked up): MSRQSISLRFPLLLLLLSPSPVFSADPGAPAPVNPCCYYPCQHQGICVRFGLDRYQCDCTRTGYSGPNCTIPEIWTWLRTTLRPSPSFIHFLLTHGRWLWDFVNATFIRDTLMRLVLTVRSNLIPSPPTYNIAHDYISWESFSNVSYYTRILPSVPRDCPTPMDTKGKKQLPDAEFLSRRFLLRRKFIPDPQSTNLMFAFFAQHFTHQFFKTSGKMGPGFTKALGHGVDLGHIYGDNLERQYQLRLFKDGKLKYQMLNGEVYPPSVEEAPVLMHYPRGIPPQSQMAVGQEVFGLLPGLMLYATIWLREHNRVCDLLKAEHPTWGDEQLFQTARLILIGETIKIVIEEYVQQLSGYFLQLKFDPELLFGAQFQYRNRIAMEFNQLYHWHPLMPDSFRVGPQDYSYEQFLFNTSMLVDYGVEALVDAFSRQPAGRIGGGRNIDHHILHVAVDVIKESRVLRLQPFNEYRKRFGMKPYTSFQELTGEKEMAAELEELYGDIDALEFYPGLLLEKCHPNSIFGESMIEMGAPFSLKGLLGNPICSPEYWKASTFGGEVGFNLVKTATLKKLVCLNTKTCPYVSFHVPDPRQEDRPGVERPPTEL
Procedure, shortened: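 Cell-free colorimetric assay of enzyme activity in a native extract of ovine seminal vesicles. Absorbance was read 0.66 hour after compound addition. Loss of signal relative to the DMSO negative control was scored, with actives from the 25 uM duplicate primary screen retested in concentration series.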

[15] = biological target: Androgen Receptor/SRC-1 Co-activator, AR (gene 367) (UniProt P10275); assay: OT_AR_ARSRC1_0960: Odyssey Thera (OT) 16-hour HEK293T Protein-Complementation Assay for Androgen Receptor/SRC-1 Co-activator (AID 2283353; active = hit-call score of the fitted dose curve at least 0.9, where 1 is the maximum;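 note: actives raise the signal above DMSO so potency reflects increased AR and SRC-1 complex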)
Sequence of Androgen Receptor/SRC-1 Co-activator, AR (gene 367) (P10275 whole entry, looked up, the tested form may be a part): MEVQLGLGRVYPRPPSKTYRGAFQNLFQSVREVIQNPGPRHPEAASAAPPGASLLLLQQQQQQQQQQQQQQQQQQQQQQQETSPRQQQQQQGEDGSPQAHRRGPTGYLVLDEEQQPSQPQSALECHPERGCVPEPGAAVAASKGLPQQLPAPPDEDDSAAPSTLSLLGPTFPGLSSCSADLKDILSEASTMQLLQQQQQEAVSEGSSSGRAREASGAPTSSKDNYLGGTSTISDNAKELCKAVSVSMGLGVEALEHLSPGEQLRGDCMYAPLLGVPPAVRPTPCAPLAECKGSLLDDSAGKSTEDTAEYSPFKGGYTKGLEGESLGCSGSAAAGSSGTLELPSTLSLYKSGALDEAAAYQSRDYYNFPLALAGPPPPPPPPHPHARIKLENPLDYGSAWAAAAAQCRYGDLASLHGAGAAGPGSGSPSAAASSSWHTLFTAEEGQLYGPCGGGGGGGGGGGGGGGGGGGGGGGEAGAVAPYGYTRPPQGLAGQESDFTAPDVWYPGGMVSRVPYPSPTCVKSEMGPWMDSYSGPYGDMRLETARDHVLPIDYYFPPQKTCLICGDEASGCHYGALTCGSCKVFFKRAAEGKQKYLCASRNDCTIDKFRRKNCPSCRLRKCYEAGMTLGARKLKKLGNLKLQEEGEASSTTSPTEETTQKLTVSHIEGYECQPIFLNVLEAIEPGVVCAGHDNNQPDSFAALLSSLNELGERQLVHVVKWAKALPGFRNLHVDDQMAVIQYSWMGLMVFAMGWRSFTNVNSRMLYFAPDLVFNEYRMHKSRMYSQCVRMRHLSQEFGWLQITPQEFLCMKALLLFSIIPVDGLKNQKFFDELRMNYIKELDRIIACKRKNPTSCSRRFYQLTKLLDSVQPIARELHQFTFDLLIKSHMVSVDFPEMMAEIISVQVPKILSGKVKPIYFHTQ
Procedure, shortened: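 Endpoint is gain-of-signal N/C fluorescence ratio in the 488 nm channel versus DMSO, from at least 400 cells per image, measured 16 h post-dosing. Cells: HEK293T stably carrying split-Venus AR/SRC-1 complementation constructs.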

[16] = biological target: Androgen Receptor/SRC-1 Co-activator, AR (gene 367) (UniProt P10275); assay: OT_AR_ARSRC1_0480: Odyssey Thera (OT) 8-hour HEK293T Protein-Complementation Assay for Androgen Receptor/SRC-1 Co-activator (AID 2283354; active = hit-call score of the fitted dose curve at least 0.9, where 1 is the maximum;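 note: hits raise the complementation signal above DMSO so AC50 marks enhancers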)
Procedure, shortened: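 Split-Venus PCA, stable HEK293T, AR/SRC-1 fusions; 8 h exposure. Readout: 488nm N/C fluorescence ratio, ≥400 cells/image; fitted upward vs DMSO baseline.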

[17] = CCTE_Deisenroth_AIME_384WELL_CTox_Active: Cytotoxicity Assessment (CTOX) in CCTE's 384-well Estrogen Receptor Transactivation Assay with AIME metabolic competence (metabolism positive), Deisenroth Lab (AID 2284037; active = hit-call score of the fitted dose curve at least 0.9, where 1 is the maximum;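 note: chemicals first conditioned 2 h by alginate-bound induced rat liver S9 before cells; activity means signal loss indicating cell death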)
Procedure, shortened: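 Chemicals pre-incubated 2 hours with alginate-immobilised phenobarbital/beta-naphthoflavone-induced male Sprague Dawley rat liver S9, then conditioned medium applied 24 hour to VM7Luc4E2 cells. Viability by fluorogenic protease substrate; 10-point series 0.002 - 200 uM.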

[18] = biological target: Peroxisome proliferator-activated receptor gamma (Homo sapiens) (UniProt P37231); assay: NVS_NR_hPPARg: NovaScreen (NVS) Nuclear Receptor Binding Assay for human Peroxisome Proliferator-activated Receptor gamma (PPARg) (AID 2283370; active = hit-call score of the fitted dose curve at least 0.9, where 1 is the maximum)
Sequence of Peroxisome proliferator-activated receptor gamma (Homo sapiens) (P37231 whole entry, looked up): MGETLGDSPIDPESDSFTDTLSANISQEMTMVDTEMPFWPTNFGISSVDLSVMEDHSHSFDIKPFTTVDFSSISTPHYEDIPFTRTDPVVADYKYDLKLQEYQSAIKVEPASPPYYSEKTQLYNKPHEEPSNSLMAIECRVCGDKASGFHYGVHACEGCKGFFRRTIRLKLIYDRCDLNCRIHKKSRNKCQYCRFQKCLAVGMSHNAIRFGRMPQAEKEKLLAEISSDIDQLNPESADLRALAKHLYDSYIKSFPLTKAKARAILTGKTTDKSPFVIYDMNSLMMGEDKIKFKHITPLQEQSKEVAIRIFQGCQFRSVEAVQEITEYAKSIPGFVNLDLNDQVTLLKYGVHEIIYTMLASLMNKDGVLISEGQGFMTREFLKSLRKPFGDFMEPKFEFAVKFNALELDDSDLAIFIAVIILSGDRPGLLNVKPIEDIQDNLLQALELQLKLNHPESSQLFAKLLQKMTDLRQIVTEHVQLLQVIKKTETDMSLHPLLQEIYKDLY
Procedure, shortened: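 Cell-free binding to extracted PPARg protein, read by fluorescence polarization 2 h after dosing; loss of signal relative to DMSO baseline marks displacement. Primary screen in duplicate at 25 uM, actives retested in concentration series.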

CCC(C)(CCC(C)C)C(=O)O (stereo unspecified)
AC50 [1]: 2.32 µM (active)

CC1=NN(c2cc(Cl)c(S(=O)(=O)O)cc2Cl)C(=O)C1N=Nc1ccc(S(=O)(=O)O)cc1 (stereo unspecified)
outcome [2]: inactive | outcome [3]: inactive | outcome [4]: inactive | AC50 (SRD5A2 (gene 6716)): 10 µM (active)

CN(C)CCC(c1ccc(Cl)cc1)c1ccccn1 (stereo unspecified)
AC50 [5]: 12.1 µM (active) | AC50 [6]: 10.3 µM (active) | AC50 [7]: 3.21 µM (active) | AC50 [8]: 3.14 µM (active) | AC50 [9]: 2.54 µM (active) | AC50 [10]: 7.29 µM (active)

Cc1cc(O)cc(C)c1Cl
outcome [11]: inactive | AC50 [12]: 13.8 µM (active) | outcome [13]: inactive

CC(C)CC(=O)O
AC50 [14]: 25 µM (active)

Clc1ccccn1
outcome [6]: inactive

Cc1cc(C)c(S(=O)(=O)O)cc1N=Nc1cc(S(=O)(=O)O)c2ccccc2c1O
outcome [15]: inactive | outcome [16]: inactive | AC50 [2]: 29.5 µM (active)

C1=CCC=C1
outcome [17]: inactive

CN(C)c1ccc(C(c2ccccc2)c2ccc(N(C)C)cc2)cc1
outcome [1]: inactive

COC(=O)c1ccccc1
outcome [14]: inactive

Cc1cc2nc3c(=O)[nH]c(=O)nc-3n(C[C@H](O)[C@H](O)[C@H](O)CO)c2cc1C
outcome [3]: inactive | outcome [4]: inactive | AC50 (SRD5A2 (gene 6716)): 27.1 µM (active)

C=C1CC[C@H]2C[C@@H]1C2(C)C
outcome [2]: inactive

CCCCCC[C@@H](O)C/C=C\CCCCCCCC(=O)O
AC50 [18]: 15.1 µM (active) | outcome [3]: inactive | outcome [4]: inactive | outcome (SRD5A2 (gene 6716)): inactive

CCO[Si](CCCN)(OCC)OCC
outcome [11]: inactive | outcome [12]: inactive | outcome [13]: inactive

c1ccc(CNc2ncnc3nc[nH]c23)cc1
outcome [11]: inactive | outcome [12]: inactive | AC50 [13]: 21.9 µM (active)
